According to ChEMBL document CHEMBL3988442, “University of Dundee, Small-Polar-MMV Screening Library” (2021):
For some assays here: Results with a measured potency or affinity are listed apart.

Columns and labels:
Set-up in all cases: scale not given: direction of the effect not stated beside the values
[1] = biological target: Protein translocase subunit SecA (Escherichia coli (strain K12)) (UniProt P10408); test: Assay to Identify E. coli SecA ATPase Inhibitors; format: functional; settings: 30 µM
Sequence of Protein translocase subunit SecA (Escherichia coli (strain K12)) (P10408 whole entry): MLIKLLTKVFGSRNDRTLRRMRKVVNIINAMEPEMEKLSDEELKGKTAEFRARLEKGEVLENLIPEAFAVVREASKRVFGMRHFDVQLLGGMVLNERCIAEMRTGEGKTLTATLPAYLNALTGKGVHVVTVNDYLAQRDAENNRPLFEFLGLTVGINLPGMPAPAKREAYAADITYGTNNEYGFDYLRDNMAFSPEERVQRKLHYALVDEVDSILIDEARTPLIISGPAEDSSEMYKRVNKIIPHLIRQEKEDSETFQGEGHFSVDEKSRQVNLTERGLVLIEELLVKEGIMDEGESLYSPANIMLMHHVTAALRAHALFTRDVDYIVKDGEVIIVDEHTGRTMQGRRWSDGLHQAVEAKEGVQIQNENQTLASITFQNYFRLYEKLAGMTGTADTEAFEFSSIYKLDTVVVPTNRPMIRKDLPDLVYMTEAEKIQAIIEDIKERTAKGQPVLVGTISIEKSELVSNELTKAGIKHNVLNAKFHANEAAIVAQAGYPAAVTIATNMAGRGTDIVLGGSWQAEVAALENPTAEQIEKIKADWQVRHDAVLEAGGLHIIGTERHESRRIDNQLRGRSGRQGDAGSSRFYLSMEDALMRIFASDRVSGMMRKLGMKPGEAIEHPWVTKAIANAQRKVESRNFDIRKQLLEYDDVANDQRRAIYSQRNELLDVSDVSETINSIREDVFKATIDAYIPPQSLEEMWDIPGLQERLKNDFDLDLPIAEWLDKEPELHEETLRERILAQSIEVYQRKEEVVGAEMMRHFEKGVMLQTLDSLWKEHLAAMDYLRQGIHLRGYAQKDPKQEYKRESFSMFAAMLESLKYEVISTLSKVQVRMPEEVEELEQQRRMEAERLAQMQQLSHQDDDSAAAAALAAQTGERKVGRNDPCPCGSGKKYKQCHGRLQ

[2] = biological target: T1, Ubiquitin-activating enzyme e1, putative (Leishmania donovani (strain BPK282A1)) (UniProt E9BSI1); test: Leishmania donovani Ubiquitin Activating Enzyme (LdE1); format: functional; settings: 30 µM
T1 sequence (whole entry): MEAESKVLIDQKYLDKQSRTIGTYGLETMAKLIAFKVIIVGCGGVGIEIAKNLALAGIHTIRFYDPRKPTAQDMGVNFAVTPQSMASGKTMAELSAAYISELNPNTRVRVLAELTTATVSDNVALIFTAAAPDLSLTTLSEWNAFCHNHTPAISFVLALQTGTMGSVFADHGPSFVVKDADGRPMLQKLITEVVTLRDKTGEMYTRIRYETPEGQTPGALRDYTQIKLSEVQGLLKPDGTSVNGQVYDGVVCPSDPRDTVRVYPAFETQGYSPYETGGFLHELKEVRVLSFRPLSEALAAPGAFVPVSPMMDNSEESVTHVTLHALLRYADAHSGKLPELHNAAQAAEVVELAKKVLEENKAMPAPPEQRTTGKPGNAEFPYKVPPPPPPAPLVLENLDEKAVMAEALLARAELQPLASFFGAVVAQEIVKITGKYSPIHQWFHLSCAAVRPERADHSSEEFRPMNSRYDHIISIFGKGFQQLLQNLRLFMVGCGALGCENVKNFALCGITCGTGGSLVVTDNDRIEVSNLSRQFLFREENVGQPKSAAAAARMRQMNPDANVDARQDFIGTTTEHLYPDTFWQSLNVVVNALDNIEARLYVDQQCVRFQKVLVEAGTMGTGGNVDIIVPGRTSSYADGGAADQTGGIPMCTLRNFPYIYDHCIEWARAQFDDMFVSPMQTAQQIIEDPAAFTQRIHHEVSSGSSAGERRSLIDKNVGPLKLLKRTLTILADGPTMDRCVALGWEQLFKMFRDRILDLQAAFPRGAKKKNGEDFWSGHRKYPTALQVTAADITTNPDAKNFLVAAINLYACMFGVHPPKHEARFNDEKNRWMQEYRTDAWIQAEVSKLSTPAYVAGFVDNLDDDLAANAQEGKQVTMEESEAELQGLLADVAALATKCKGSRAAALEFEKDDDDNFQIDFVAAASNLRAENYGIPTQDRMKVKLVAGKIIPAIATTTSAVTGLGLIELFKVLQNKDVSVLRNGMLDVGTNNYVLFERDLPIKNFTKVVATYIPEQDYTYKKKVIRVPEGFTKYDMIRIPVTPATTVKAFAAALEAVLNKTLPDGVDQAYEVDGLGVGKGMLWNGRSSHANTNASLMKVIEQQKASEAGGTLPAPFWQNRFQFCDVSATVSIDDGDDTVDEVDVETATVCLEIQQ

[3] = biological target: AMP-activated protein kinase, AMPK (Homo sapiens) (UniProt P54646+O43741+P54619+Q9UGJ0+Q9Y478+Q13131+Q9UGI9); test: AMP-dependent Kinase enzyme assay. An in vitro enzyme assay that detects ADP turnover that is directly proportional to AMPK activity. This uses naive AMPK that is activated during the assay with MK-8722; format: functional; settings: 30 µM
[4] = biological target: Sialic acid-binding Ig-like lectin 9 (Homo sapiens) (UniProt Q9Y336); test: Hs-Siglec9 ALPHAscreen SOP 20170721; settings: 10 µM
Sequence of Sialic acid-binding Ig-like lectin 9 (Homo sapiens) (Q9Y336 whole entry): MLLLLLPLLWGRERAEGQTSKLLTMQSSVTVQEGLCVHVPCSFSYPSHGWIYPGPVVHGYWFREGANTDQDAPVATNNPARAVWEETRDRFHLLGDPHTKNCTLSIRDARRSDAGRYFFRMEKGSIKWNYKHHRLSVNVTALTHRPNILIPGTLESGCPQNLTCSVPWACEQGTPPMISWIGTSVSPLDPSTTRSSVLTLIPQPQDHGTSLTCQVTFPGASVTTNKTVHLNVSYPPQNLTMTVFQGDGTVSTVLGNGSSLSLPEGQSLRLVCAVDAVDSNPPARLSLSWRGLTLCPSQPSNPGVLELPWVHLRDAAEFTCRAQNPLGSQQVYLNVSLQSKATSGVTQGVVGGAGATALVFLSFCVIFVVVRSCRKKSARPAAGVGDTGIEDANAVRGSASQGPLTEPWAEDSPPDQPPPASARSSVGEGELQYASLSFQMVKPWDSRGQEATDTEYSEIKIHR

Trypanosoma cruzi = test: Trypanosoma cruzi phosphomannomutase and mannose-1-phosphate guanylyltransferase assay; format: functional; settings: 10 µM
[5] = biological target: T2, Arginase-2, mitochondrial (Homo sapiens) (UniProt P78540); test: in vitro enzyme assay to detect the production of urea directly proportional to the activity of Arginase II; format: functional; settings: 33.3 µM; further: in the data most compounds retested in dose-response had high values
T2 sequence (whole entry): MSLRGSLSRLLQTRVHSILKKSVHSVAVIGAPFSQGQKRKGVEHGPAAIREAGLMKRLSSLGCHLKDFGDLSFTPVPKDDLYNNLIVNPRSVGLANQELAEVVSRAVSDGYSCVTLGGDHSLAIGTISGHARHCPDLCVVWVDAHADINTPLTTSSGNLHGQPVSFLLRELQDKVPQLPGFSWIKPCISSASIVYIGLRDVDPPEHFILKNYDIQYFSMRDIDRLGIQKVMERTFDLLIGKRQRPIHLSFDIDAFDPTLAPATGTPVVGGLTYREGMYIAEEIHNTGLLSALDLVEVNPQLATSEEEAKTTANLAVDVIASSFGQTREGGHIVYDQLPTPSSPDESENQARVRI

[6] = biological target: T3, Proteasome subunit beta (Trypanosoma cruzi) (UniProt O96673); test: Trypanosoma cruzi proteasome chymotrypsin-like activity (TcProtChymo) assay.; further: in the data most compounds retested in dose-response had high values; format: functional; settings: 9.37 µM
T3 sequence (whole entry): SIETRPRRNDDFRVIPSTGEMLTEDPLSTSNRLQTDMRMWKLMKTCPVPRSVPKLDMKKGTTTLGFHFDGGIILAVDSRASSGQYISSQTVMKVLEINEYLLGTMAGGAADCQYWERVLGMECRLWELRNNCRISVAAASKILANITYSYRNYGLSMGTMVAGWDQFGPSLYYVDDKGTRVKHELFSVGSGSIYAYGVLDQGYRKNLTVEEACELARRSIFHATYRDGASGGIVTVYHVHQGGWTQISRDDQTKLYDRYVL

Homo sapiens = species: Homo sapiens; test: To identify inhibition of the IFN signalling (Jak-Stat) pathway via expression of an eGFP reporter gene under the control of an IFN-stimulated response element (ISRE) containing MxA promoter.; format: functional; settings: 30 µM
[7] = biological target: T4, Tyrosyl-tRNA synthetase, putative (Trypanosoma cruzi (strain CL Brener)) (UniProt Q4DSP6); test: Trypanosoma cruzi tyrosyl tRNA synthetase (TcYRS) _High Tyrosine SOP; format: functional; settings: 30 µM; further: in the data most compounds retested in dose-response had high values
T4 sequence (whole entry): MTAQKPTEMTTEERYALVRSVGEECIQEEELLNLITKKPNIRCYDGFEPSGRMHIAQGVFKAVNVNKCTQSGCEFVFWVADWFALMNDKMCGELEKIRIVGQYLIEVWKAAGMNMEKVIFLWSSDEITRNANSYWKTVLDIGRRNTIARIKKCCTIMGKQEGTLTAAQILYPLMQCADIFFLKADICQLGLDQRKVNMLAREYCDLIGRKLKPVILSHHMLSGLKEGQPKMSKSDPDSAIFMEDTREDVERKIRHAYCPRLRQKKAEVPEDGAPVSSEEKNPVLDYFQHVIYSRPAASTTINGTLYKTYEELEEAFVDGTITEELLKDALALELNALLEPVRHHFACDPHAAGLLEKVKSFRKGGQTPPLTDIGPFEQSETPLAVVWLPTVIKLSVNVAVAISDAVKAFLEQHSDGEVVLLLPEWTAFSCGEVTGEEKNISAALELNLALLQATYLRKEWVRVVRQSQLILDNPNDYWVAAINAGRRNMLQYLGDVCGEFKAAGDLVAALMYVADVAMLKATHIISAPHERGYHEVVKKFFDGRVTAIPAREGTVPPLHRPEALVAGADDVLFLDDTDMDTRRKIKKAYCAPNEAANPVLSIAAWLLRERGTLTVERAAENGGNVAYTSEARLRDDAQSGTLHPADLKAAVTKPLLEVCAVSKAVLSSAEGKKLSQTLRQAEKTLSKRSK

[8] = biological target: T4, Tyrosyl-tRNA synthetase, putative (Trypanosoma cruzi (strain CL Brener)); test: Trypanosoma cruzi tyrosyl tRNA synthetase (TcYRS) SOP; format: functional; settings: 30 µM
[9] = biological target: Chromo domain-containing protein 1 (Saccharomyces cerevisiae (strain ATCC 204508 / S288c) (Baker's yeast)) (UniProt P32657); test: ScCHD-1 Enzyme Inhibition Assay; format: functional; settings: 30 µM; further: in the data most compounds retested in dose-response had high values
Sequence of Chromo domain-containing protein 1 (Saccharomyces cerevisiae (strain ATCC 204508 / S288c) (Baker's yeast)) (P32657 whole entry, the tested form may be a part): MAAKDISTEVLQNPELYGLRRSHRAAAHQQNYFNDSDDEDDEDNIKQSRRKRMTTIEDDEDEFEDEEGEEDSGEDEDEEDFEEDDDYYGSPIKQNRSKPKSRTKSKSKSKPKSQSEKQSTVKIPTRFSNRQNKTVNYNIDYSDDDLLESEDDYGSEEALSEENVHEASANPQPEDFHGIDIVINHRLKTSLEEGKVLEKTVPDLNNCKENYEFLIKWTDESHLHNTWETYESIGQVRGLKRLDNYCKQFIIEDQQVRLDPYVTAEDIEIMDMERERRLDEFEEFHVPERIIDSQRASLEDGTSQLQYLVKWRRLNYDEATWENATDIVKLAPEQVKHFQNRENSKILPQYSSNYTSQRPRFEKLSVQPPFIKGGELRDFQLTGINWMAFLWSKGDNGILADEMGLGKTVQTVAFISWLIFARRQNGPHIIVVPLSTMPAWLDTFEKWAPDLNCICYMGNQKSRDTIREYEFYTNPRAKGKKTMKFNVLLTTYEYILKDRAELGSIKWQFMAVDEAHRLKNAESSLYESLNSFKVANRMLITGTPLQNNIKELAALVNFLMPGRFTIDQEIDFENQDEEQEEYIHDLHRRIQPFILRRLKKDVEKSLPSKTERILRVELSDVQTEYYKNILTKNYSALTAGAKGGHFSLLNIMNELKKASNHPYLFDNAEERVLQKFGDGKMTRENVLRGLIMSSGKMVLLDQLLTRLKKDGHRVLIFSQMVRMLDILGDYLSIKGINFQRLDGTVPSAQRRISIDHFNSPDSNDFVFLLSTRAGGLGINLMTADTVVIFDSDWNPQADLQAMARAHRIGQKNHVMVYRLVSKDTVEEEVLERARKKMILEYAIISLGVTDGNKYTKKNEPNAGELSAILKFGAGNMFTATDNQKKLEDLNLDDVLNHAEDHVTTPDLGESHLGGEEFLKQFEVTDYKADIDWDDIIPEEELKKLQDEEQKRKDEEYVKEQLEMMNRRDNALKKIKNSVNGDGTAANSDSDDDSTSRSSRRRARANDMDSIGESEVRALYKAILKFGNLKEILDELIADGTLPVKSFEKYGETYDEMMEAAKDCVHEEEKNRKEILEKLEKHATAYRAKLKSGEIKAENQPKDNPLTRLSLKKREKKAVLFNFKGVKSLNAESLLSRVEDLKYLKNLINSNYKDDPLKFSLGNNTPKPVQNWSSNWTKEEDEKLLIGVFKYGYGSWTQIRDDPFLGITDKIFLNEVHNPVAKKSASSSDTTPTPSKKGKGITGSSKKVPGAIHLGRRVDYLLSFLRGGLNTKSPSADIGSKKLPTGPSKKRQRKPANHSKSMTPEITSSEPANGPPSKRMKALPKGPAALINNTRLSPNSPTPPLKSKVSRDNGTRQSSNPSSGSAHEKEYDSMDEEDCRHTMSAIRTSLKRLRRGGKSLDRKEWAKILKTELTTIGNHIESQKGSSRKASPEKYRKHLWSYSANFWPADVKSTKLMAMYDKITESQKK

Row | Structure (SMILES) | Percent Effect [1] [%] | Percent Effect [2] [%] | Percent Effect [3] [%] | Percent Effect [4] [%] | Percent Effect (Trypanosoma cruzi) [%] | Percent Effect [5] [%] | Percent Effect [6] [%] | Percent Effect (Homo sapiens) [%] | Percent Effect [7] [%] | Percent Effect [8] [%] | Percent Effect [9] [%]
1 | CC(NC(=O)c1cccs1)C(=O)NCc1ccccc1CN1CCCC1 (stereo unspecified) | -4.29 | 23.4 | -5.29 | 2.04 | 4.12 | 3.2 | 12.5 | 5.06 | 12.6 | 21.9 | -11.2
2 | CC(=O)NCCNC(=O)c1sc(-c2ccc(C)cc2C)nc1C | -2.37 | 10.8 | -0.818 | -4.19 | -7.89 | 3.51 | 8.26 | 10.8 | 4.95 | 11 | 7.83
3 | O=C(COc1coc(CN2CCCCC2)cc1=O)Nc1ccccc1Cl | -4.47 | 4 | 6.82 | 3.14 | -2.16 | -8.28 | 12.2 | -3.22 | 10.6 | 12.8 | 0.706
4 | COc1ccc(COCC(O)CNC(=O)c2cc(C)cc(C)c2)cc1 (stereo unspecified) | -3.84 | 13.9 | 0.387 | -0.514 | 0.718 | -4.09 | 9.95 | 9.63 | 4.17 | 17.7 | -15.9
5 | Cn1ccc(C(=O)N2CCC(Cc3cnc4[nH]ccc4c3)CC2)n1 | -2.94 | 6.76 | 13 | 2.89 | -0.395 | 1.16 | 7.64 | 7.58 | 4.3 | 14.3 | -4.7
6 | CCc1csc(C2CCCN(C(=O)C3=NN(CC)C(=O)CC3)C2)n1 (stereo unspecified) | -3.73 | 7.79 | -3.68 | 5.23 | 6.37 | 2.13 | -5.07 | 11.1 | 4.85 | 12.2 | -7.52
7 | Cc1cc(C)n(CC2CCCN2CC(=O)NC2CCOCC2)n1 (stereo unspecified) | -8.59 | 10.4 | 1.94 | 3.84 | -3.93 | 2.13 | 3.21 | -10 | 1.94 | 9.76 | -3.99
8 | CC(=O)Nc1nc(C(=O)N2CCCC2c2ccccc2C)cs1 (stereo unspecified) | -3.82 | 10.4 | 8.63 | 1.33 | -8.24 | 4.27 | 3.21 | 31.4 | 5.83 | 9.76 | -5.39
9 | CO[C@@H]1CC[C@H]2[C@H]1OCCN2C(=O)COc1ccc(F)cc1 | 0.9 | -2.7 | 12.4 | 0.225 | -4.01 | 3.5 | 15.3 | 3.76 | 4.32 | -2.56 | 0.177
10 | CC(CN1CCOCC1)NCC1CCN(c2cnn(C)c(=O)c2)CC1 (stereo unspecified) | -4.77 | -1.39 | -4.64 | 1.85 | -1.85 | -0.883 | 4.21 | -10.4 | 0 | -10.3 | 1.95
11 | COc1c(CNC2CCCOc3ccccc32)c(C)nn1C (stereo unspecified) | -6.71 | 5.41 | -2.77 | 4.94 | 3.81 | 3.23 | 8.5 | -6.93 | 6.45 | 11.1 | -1.97
12 | Cc1nc(NCCc2ccc(Cl)cc2)cc(C(=O)N2CCCCC2)n1 | -1.97 | 7.79 | 7.85 | -0.26 | -8.16 | -16.6 | 22.6 | 10.8 | 0 | 1.24 | -2.69
13 | Cn1ccc(C(=O)N2CCN(c3ncccn3)CC2)cc1=O | -7.23 | 5.41 | 33.6 | 9.56 | -3.49 | -2 | 6.13 | 4.12 | 3.45 | 11.1 | -2.92
14 | Cn1ccc(CN2CCC(CO)CC2)cc1=O | -3.9 | -1.27 | 2.26 | 0.971 | -4.41 | 2.8 | 1.03 | 26.1 | -2.08 | 10.1 | -1.56
15 | O=C(c1cccnc1)N1C[C@@H]2CC[C@H](C1)N(Cc1cc(F)ccc1F)C2 | 0.34 | 11 | 29.4 | -0.061 | 3.33 | 0 | 10.3 | 21.9 | 7.53 | 15 | -7.41
16 | Cc1csc(N2CCN(Cc3cnc(C)s3)CC2C)n1 (stereo unspecified) | -4.06 | 5.48 | 3.55 | -0.927 | 2.94 | 1.36 | 11.2 | 52.1 | 5.38 | 17.5 | -2.04
